aSyn 5UTR act = Activators via SNCA 5'UTR binding, MLPCN; alpha-synuclein 5'UTR reporter, activators screen; AID 1814, 2009; activity score, % (tested at 7.5 µM), hits read low; 7.1% of 300,000 active; in the data active means activity score below about -60%
* = called active by the depositor. Not all results are given here.

SMILES	aSyn 5UTR act
Cc1cc(NC(=O)Nc2ccc3c(ccn3C)c2)sn1	-121*
COc1cccc(CSc2nc3ccccc3cc2C=O)c1	71
CCOc1ccc2nc(NC(=O)c3ccccn3)sc2c1	80
NS(=O)(=O)c1ccc(NC(=O)/C=C/c2cccc(Cl)c2)cc1	-81*
Nc1ccc(OCCc2ccccc2)cc1	-76*
CCN(CC)c1ccc(Nc2cc3n(c(=O)n2)CCc2cc(OC)c(OC)cc2-3)cc1	74
Cc1cc(NC(=O)CSc2ccc(-c3ccc(Br)cc3)nn2)no1	-67*
Cc1ccc(-n2nnnc2SCC(=O)NC(=O)Nc2ccc3c(c2)OCCO3)cc1	-160*
CCCOc1ccc(-c2c(=O)n(OCC(=O)OCC)c3ccccc3[n+]2[O-])cc1	-88*
O=C(Nc1ccc2c(c1)CCC2)c1ccc(Br)o1	-157*
CN(C)C(=O)N1CCCC(C(=O)NCCc2ccccc2)C1 (stereo not drawn)	-91*
COc1ccc(-c2cc(-c3cc(C)ccc3O)[nH]n2)cc1	-249*
CN(C)c1ccc(C2C3CCCc4ccccc4C3=NN2C)cc1 (stereo not drawn)	-134*
Cc1noc(/C=C/c2ccc(-c3ccccc3Cl)o2)c1[N+](=O)[O-]	-63*
Cc1cc(NCCN2CCOCC2)n2ncc(-c3ccccc3)c2n1	-62*
Cc1cc(O)ccc1Nc1nc(-c2cccs2)cs1	-101*
CCCc1cc(=O)n2[nH]c(-c3ccc(Br)cc3)cc2n1	-87*
Cc1ccc(NC(=O)c2cnn(-c3ccccc3)c2C)c(C)c1	-212*
O=C(c1ccccc1)n1c(=S)nc2ccccn21	-124*
CSc1nc(-c2ccc(N(C)C)cc2)c(C#N)c(=O)n1C	-72*
OCCN=C1CCCc2c1[nH]c1ccc(Br)cc21	62
CCN(CC)c1ccc(-c2nc3cnccc3n2C)cc1	-111*
COC(=O)CSc1nc(-c2cccs2)ccc1C#N	-305*
COc1ccccc1N1CCN(/N=C/c2ccc(Cl)c([N+](=O)[O-])c2)CC1	-128*
Cc1ccc2nc(-c3ccc(NC(=O)CCS(=O)(=O)c4ccccc4)cc3)sc2c1	62
SMILES	aSyn 5UTR act
Brc1ccc(-c2nnc(-c3ccccc3)c(N3CCSCC3)n2)cc1	-85*
COc1ccc(C=C2c3ccccc3C(=O)c3ccccc32)c(OC)c1	98
COc1ccc2oc(C(=O)Nc3nc4ccccc4[nH]3)c(C)c2c1	-102*
O=C(COc1ccccc1-c1ccccc1)NNC(=O)NC1CCCCC1	-83*
O=C(CN1CCCC1)Nc1nc(-c2ccc3c(c2)CCN3C(=O)c2ccccc2F)cs1	-123*
CCc1ccc(-c2csc(-c3c[nH]c4ccccc34)n2)cc1	-308*
CN(C)/C=C1\N=C(c2ccc3c(c2)OCO3)OC1=O	-116*
COc1cc(NC(=O)c2ccccc2F)ccc1NC(=O)c1cc2ccccc2o1	-67*
Fc1ccc(N/N=C/C=C/c2ccccc2)c(F)c1	-159*
OCc1ccccc1OCCCOc1cccc2cccnc12	-83*
O=C1NC(=O)/C(=C\c2ccc(O)cc2O)S1	-77*
COc1ccc(Nc2nc(N)c(C(=O)c3ccc(F)cc3)s2)cc1	70
O=C(Nc1ccccc1)c1cnc2ccccc2n1	-116*
CCC(=O)Nc1nc2cc(OC)ccc2s1	-107*
CCOc1cc(/C=N/Nc2cc(C)nc(-n3nc(C)cc3C)n2)ccc1O	68
COc1cccc(NC2SC(=O)N(c3ccccc3)C2=O)c1 (stereo not drawn)	-97*
C/C(=N\Nc1ccccn1)c1ccc2c(c1)OCO2	-159*
O=C(O)c1cccc(N/N=C/c2ccc(OC(F)(F)F)cc2)c1	64
CCCC(C)C(=O)Nc1nc(C)c(-c2csc(Nc3cc(OC)ccc3OC)n2)s1 (stereo not drawn)	60
CCN(CC)CCn1c(=N)n(CCOc2ccccc2)c2ccccc21	-93*
COc1ccc2[nH]c(=O)c(CN(Cc3cccs3)S(=O)(=O)c3c(C)ccc4nsnc34)cc2c1	89
Cc1cc(NC(=O)c2cccs2)ncc1NC(=O)C(C)C	-145*
O=C(NC(=O)N1CCN(c2ccccc2)CC1)c1ccc(Cl)cc1	-66*
O=C(NCCc1ccc(O)cc1)c1ccc(Cl)cc1	-121*
CNC(=S)N1CCN(c2nc3ccccc3s2)CC1	-75*
SMILES	aSyn 5UTR act
CC1=Nc2ccccc2/C1=C/c1sc(=N)n(-c2nccs2)c1O	63
CCN(C(=O)CSc1cc(C)c2cccc(C)c2n1)C1CCS(=O)(=O)C1 (stereo not drawn)	-80*
OCC1(Cc2ccccc2)CCN(Cc2cnc(-c3ccc(Cl)cc3)nc2)CC1	-74*
O=C(N/N=C/c1ccc(C(F)(F)F)cc1)c1ccc(O)cc1	-85*
Cc1ccc(Oc2ncnc3sccc23)cc1	-143*
Oc1[nH]c2ccccc2c1N=Nc1cccc(Cl)c1	-87*
Cc1ccc(/C=N\NC(=O)c2ccc3c(c2)OCO3)o1	-81*
Cc1ccc(/C=N/c2sc3c(c2C(N)=O)CCCC3)o1	-114*
O=C(CSc1nccc(=O)[nH]1)Nc1ccc2c(c1)OCCO2	-139*
O=C(N/N=C1/CC2C=CCC12)c1ccc(Br)o1 (stereo not drawn)	-83*
Cc1sc2nc3ccc(N4CCCC4)nn3c(=O)c2c1C	-171*
CCS(=O)(=O)N1Cc2ccccc2CC1C(=O)Nc1ccc(F)c(F)c1F (stereo not drawn)	-62*
CCCOC1CCCN(C(=O)c2cc(COc3ccc(F)c(F)c3)on2)C1 (stereo not drawn)	-118*
Cc1nn(Cc2c(F)c(F)c(F)c(F)c2F)c(C)c1NC(=O)c1cccc(COc2ccccc2Cl)c1	-97*
O=C(CSCc1ccccc1)Nc1cccc(F)c1	-127*
O=C(C1CCCCN1S(=O)(=O)c1ccccc1[N+](=O)[O-])N1CCCC1 (stereo not drawn)	-62*
COc1ccc(C2CC2/C(=N/O)c2ccccn2)cc1 (stereo not drawn)	-86*
N#Cc1c(/N=C/N2CCOCC2)sc2c1CCCCC2	-122*
COc1ccc(/C=C2\SC(=O)N(CCNC(=O)C3=COCCO3)C2=O)cc1	-129*
CC(=O)OCC(=O)Nc1ccc(N=Nc2ccccc2)cc1	-143*
Cc1occc1C(=O)NNC(=O)c1ccccc1C(=O)O	-74*
Cc1ccc(Nc2ccc(NCc3ccccc3)nn2)cc1C	-87*
CCN(CC)C(=O)C1CC(c2ccc(OC)cc2)=NO1 (stereo not drawn)	-103*
CN1CCN(c2ccc(C(=O)c3ccc(F)cc3)cc2)CC1	-133*
O=C(c1ccc(-n2cccn2)cc1)N1CCc2ccccc2C1	-63*
SMILES	aSyn 5UTR act
Cn1cc(Cl)c(/C(N)=N/OC(=O)c2ccccc2C(F)(F)F)n1	-98*
Cc1cc(N2CCCCC2)nc(SCC(=O)c2ccccc2)n1	-119*
CCOC(=O)c1c(C)[nH]c(C(=O)OCC(=O)NCCc2ccc(OCC)c(OCC)c2)c1C	60
Cc1cc(OCC(=O)N2CCOCC2)ccc1[N+](=O)[O-]	-76*
O=C(NC(=O)c1csnn1)Nc1ccccc1Cl	-103*
CC(=O)c1ccc(NC(=O)CSc2nc(N)c3cc4c(nc3n2)CCCC4)cc1	-79*
O/N=C/c1ccccc1OCc1ccc(Cl)cc1	-98*
O=C1N/C(=C/c2ccsc2)C(=O)N1c1ccccc1	-96*
Cc1cc2c3c(ccc(C)c3n1)N=CN2c1ccccc1	54
Cc1c(Br)c(O)c(Br)c(O)c1/C=N/n1c(-c2ccccc2)n[nH]c1=S	62
COc1ccc(NC(=O)CSc2ccc3c4c(cccc24)C(=O)c2ccccc2-3)cc1	-65*
COc1ccccc1NC(=O)Nc1ccc(CC#N)cc1	-115*
Cc1ccc(/C=N/Nc2ccc(Cl)nn2)cc1	-151*

Screening results as filed in PubChem BioAssay.
